# Source: PubChem BioAssay (Tox21)
# Inconclusive results are not listed. Active and inactive are the calls of the source. Calls come from the whole dose curve; as a rule, active = well fitted inhibition curve with a large enough effect in the repeat runs; inconclusive = weak or mixed curves, or effect the other way; inactive = no such curve, though single readings can be large or run the other way.
# Test: qHTS assay to identify small molecule antagonists of the retinoic acid receptor (RAR) signaling pathway (AID 1159552; note: nearly all actives have a fitted effect of over 50% in size)
# Details: C3RL4 RARE luciferase reporter, retinol-stimulated, 6 h; series mostly up to 92.4 µM; activity, negative = inhibition: at the top concentration
# Source text: National Center for Advancing Translational Sciences [NCATS]
# NIH Chemical Genomics Center [NCGC]
# U.S. Environmental Protection Agency [EPA]
# National Institutes of Environmental Health Sciences [NIEHS]
# National Toxicology Program [NTP]
# U.S. Food and Drug Administration [FDA]
# All-trans Retinoic acid (atRA) is the potent natural metabolite of retinol and plays an important role in normal embryonic development and maintenance of cellular phenotype in adult animals. atRA is the activating ligand for the retinoic acid receptors (RARs) which form heterodimers with retinoid X receptors (RXRs) on the retinoic acid response element (RARE). Through activation of the RAR/RXRs nuclear receptors, atRA regulates the transcription of a large number of protein-coding genes and regulatory RNAs. Intracellular levels of atRA are controlled by the retinol signaling pathway (RSP) that regulates the biosynthesis and catabolism of atRA to maintain physiological levels. Chemicals that interfere with the RSP can cause abnormal intracellular levels of atRA and therefore are potential developmental toxicants. To assess compounds for the potential adverse effect on embryonic development through interfering with retinol signaling, a cell-based RARE luciferase reporter gene assay was used. C3RL4 cell line (OARSA/CFSAN/FDA, Laurel, MD) was used to screen Tox21 10K compound library for identifying inhibitors of the RSP.
# Tox21 Assay Protocol Summary:
# C3RL4 cells were seeded at 1,000/well in 4 uL of assay medium into white solid 1,536-well tissue culture plates (Greiner Bio-One North America Inc. Monroe, NC) using a Multidrop Combi (Thermo Scientific, Waltham, MA) dispenser. After incubation at 37 C and 5% CO2 for an overnight, 23 nL of compounds dissolved in DMSO, positive control or DMSO only were transferred by a Pintool station (Kalypsys, San Diego, CA). One ul of 1 uM (final concentration) of Retinol was added right after the compound addition by using a Flying Reagent Dispenser (FRD) (Aurora Discovery, San Diego, CA). After 6 hr incubation at 37 C and 5% CO2, 5 uL of Amplite Luciferase reagent (AAT Bioquest Inc. Sunnyvale, CA) was added to each assay plate using an FRD. Luminescence was quantified on a ViewLux plate reader (PerkinElmer, Waltham, MA) after 30 min incubation at room temperature.
# % is set by controls: 0 for no effect and ±100 for the full control effect; potency is the fitted concentration of half-maximal effect.
SMILES,"activity, negative = inhibition",Potency
CCOc1ccc(OCC)c(Cl)c1,-4.1% (inactive),–
CC(C)NC[C@@H](O)COc1cccc2ccccc12,2.14% [at 42.5 µM] (inactive),–
Nc1ccc(Oc2ccc(N)c(N)c2)cc1,96.9% (inactive),–
CCN(CC)CCNC(=O)COc1ccc(Cl)cc1,-3.57% [at 42.5 µM] (inactive),–
CC(C)C1=CC2=CC[C@@H]3[C@](C)(CCC[C@@]3(C)C(=O)O)[C@H]2CC1,5.27% (inactive),–
CCOC(=O)CS,–,28.1 µM (active)
N#CSCC(=O)O,1.52% [at 42.5 µM] (inactive),–
C=Cc1ccccc1,-3.25% (inactive),–
CC[C@H]1CC[C@H](NCc2cc3c(cc2OC)[C@H]2C[C@H]2C(=O)N3C)[C@H](c2ccccc2)N1,–,13.7 µM (active)
C[C@]12CCC(=O)C=C1CC[C@@H]1[C@@H]2CC[C@@]2(C)[C@H]1CC[C@]2(O)C(=O)CO,-22.2% [at 42.5 µM] (inactive),–
CCC1(C)NC(=O)NC1=O (stereo not given),-2.3% (inactive),–
Cc1nc(N)nc(N)c1-c1ccc(Cl)c(Cl)c1,-13.3% [at 42.5 µM] (inactive),–
CC(C)(C)c1ccc(OC(=O)c2ccccc2O)cc1,82.9% (inactive),–
O=c1oc2c(O)c(O)cc3c(=O)oc4c(O)c(O)cc1c4c23,3.23% [at 19 µM] (inactive),–
CCN(CC)C(=O)N(CC)CC,1.77% (inactive),–
CC1=CC(=O)CC(C)(C)C1=O,5.07% (inactive),–
CC(CNC1CCCCC1)OC(=O)c1ccccc1 (stereo not given),-6.61% [at 42.5 µM] (inactive),–
CC(C)C[C@H](NC(=O)OCC1c2ccccc2-c2ccccc21)C(=O)O,80.2% (inactive),–
C/C(=N\O)[C@@H](C)NCC(C)(C)CN[C@H](C)/C(C)=N/O,2.51% [at 42.5 µM] (inactive),–
CO[C@@]1(NC(=O)CSCC#N)C(=O)N2C(C(=O)O)=C(CSc3nnnn3C)CS[C@@H]21,2.07% [at 42.5 µM] (inactive),–

SMILES,"activity, negative = inhibition",Potency
O=C1CCCCC1C1CCCCC1 (stereo not given),1.99% (inactive),–
CCOc1ccc2nc(N)sc2c1,116% (inactive),–
O=C(O)CN(CCN(CC(=O)O)CC(=O)O)CCN(CC(=O)O)CC(=O)O,-10.7% [at 19 µM] (inactive),–
CC(Oc1c(Cl)cccc1Cl)C1=NCCN1 (stereo not given),-73.4% [at 42.5 µM] (inactive),–
CC(C)S,13.6% (inactive),–
OCCN(CCO)c1ccccc1,28.2% (inactive),–
CCCCNc1cc(C(=O)O)cc(S(N)(=O)=O)c1Oc1ccccc1,-8.3% [at 42.5 µM] (inactive),–
C[C@@H](N)C(=O)O,84.5% [at 42.5 µM] (inactive),–
CCCC(CCC)(C(=O)OCC)C(=O)OCC,-13.8% [at 42.5 µM] (inactive),–
Cc1ncc(CO)c(CN)c1O,15% [at 42.5 µM] (inactive),–
O=S(=O)(O)C(F)(F)F,1.77% (inactive),–
FC(F)(F)c1ccccc1,-10.5% (inactive),–
CN1CCN(C2=Nc3ccccc3Oc3ccc(Cl)cc32)CC1,-1.48% [at 42.5 µM] (inactive),–
OCCN1CCN(CCO)CC1,48% (inactive),–
Cc1ccc(C)c(N)c1,-0.653% (inactive),–
O=C(CCCl)NCc1ccccc1,-1.34% [at 42.5 µM] (inactive),–
Cc1onc(-c2ccccc2)c1C(=O)Cl,3.46% [at 42.5 µM] (inactive),–
COC(=O)N[C@H](C(=O)N[C@@H](Cc1ccccc1)[C@@H](O)CN(Cc1ccc(-c2ccccn2)cc1)NC(=O)[C@@H](NC(=O)OC)C(C)(C)C)C(C)(C)C,2% [at 42.5 µM] (inactive),–
C=C(C)C(=O)OCCOP(=O)(O)O,-8.97% (inactive),–
CC(C)CC(=O)OCc1ccccc1,-0.456% (inactive),–
